High-throughput results from PubChem BioAssay.
The sample as a whole holds a higher share of hits than the screen did.
TbPYK inhibitor: blocks Trypanosoma brucei pyruvate kinase | Q57TT1 | TbPYK enzyme, Kinase-Glo Plus ATP luminescence, 45 min | Potency, µM (series often up to 76.8 µM), actives largely listed as inhibitors | 410,000 tested, 0.12% active; also: nearly all actives have a fitted effect of over 50% in size
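Enzyme and substrate buffer are dispensed first and compound is pin-transferred. ADP at 130 uM final then starts the reaction, which runs 45 min at room temperature. Detection reagent is added for 10 min before luminescence is imaged.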
LmPK inh: blocks Leishmania mexicana pyruvate kinase activity; Q27686; purified LmPK, Kinase-Glo ATP luminescence, 1 h; Potency, µM (doses to about 57.5 µM), usual class: inhibitors; 290,000 tested, 0.37% active; AID 1721
Target sequence (Q27686 whole entry, looked up): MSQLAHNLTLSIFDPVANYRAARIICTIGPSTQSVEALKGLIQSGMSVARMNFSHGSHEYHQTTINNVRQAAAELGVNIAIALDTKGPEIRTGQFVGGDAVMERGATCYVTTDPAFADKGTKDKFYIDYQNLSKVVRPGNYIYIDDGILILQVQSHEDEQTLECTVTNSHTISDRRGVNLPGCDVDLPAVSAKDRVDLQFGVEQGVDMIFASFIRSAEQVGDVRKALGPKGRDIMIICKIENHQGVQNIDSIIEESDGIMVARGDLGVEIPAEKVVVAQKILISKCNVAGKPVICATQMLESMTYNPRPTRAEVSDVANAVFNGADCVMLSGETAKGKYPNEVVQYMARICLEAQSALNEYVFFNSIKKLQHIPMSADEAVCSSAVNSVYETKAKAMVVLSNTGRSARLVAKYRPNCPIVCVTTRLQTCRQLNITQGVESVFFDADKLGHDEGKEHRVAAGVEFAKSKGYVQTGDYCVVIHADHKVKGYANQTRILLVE
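Purified LmPK (0.1 nM) converted ADP (0.1 mM) to ATP with PEP (0.5 mM) in imidazole buffer pH 7.2 with KCl and MgCl2, 1 h at room temperature. ATP was read by Kinase-Glo luminescence; data normalized to uninhibited and no-enzyme controls.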
FBPA Giardia inh: Giardia lamblia aldolase inhibition; AID 2451; purified Giardia FBPA; Potency, µM (highest dose often 59.6 µM), usual class: inhibitors; A8B2U2; 290,000 tested, 0.71% active; also: nearly all actives have a fitted effect of over 55% in size
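Giardia FBPA (40 nM reagent) was preincubated 10 min at RT with compound (up to 57.5 uM final), then substrate plus GAPDH/TPI/NAD/arsenate coupling system with diaphorase/resazurin was added; resorufin fluorescence (525/598 nm) was read after 20 min.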
CHX counter: counter-screen for Shiga toxin inhibitors: cycloheximide protein synthesis inhibition. cell reporter, cycloheximide protein synthesis inhibition counterscreen. max response, %. 300,000 tested, 12% active. AID 2314; in the data active = max response mostly above about 13%, no sharp cut-off; inactive = mostly below about 14%; also: read at 38.3 µM for the half of the compounds with a filed dose
Shiga toxin inh: blocks Shiga toxin action in Vero cells; AID 2315; inhibition, % at 38.7 µM; 290,000 tested, 9.2% active; Vero cells, Shiga toxin protein synthesis inhibition reporter; in the data active = inhibition mostly above about 28%, no sharp cut-off; inactive = mostly below about 43%
RE007 growth inh: less growth of the S. pombe RE007 Vpr strain; S. pombe RE007 Vpr strain, BacTiter-Glo ATP luminescence, 24 h; Potency, µM (doses to about 92.2 µM), actives largely listed as inhibitors; 360,000 tested, 0.21% active; AID 651644; active = well fitted falling curve with a large enough effect; inconclusive = small, poorly fitted or top-dose-only effect; inactive = no such curve, though single readings can be large or run the other way; also: nearly all actives have a fitted effect of over 50% in size
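Fission yeast strain RE007, carrying one chromosomally integrated HIV-1 vpr copy, was seeded at OD 0.01 in PMG+AL medium with 23 nL pinned compound. After 24 h at 30 °C and 99% humidity, viability was read by BacTiter-Glo luminescence.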
Large screens that a line does not name were inactive. Unless noted, calls follow the shape of the dose curve; as a rule, active = well fitted curve in the direction sought with a large enough effect; inconclusive = small, poorly fitted or top-dose-only effect, or another doubt; inactive = no such curve, though single readings can be large; an effect the other way counts as inactive or inconclusive.

O=C(Cc1cccc2ccccc12)N/N=C/c1ccc(Sc2cccc3cccnc23)o1	none (no result: TbPYK inhibitor, RE007 growth inh)
Cc1cc(/C=C(\C#N)C(=O)NCc2ccco2)c(C)n1C1CCCC1	CHX counter 51, Shiga toxin inh 85
CSc1ccccc1C(=O)NCCSc1ccccc1	CHX counter 28.7
Cc1ccc(S(=O)(=O)c2nnn3c2nc(NC2CCCCC2)c2sccc23)cc1C	none (no result: LmPK inh, FBPA Giardia inh, CHX counter, Shiga toxin inh, RE007 growth inh)
CN(CC(=O)Nc1ccc(F)c(F)c1F)C(=O)c1ccc(=O)[nH]c1	CHX counter 38, Shiga toxin inh 50 (no result: FBPA Giardia inh)
CCOC(=O)Cn1c(=O)n(CC2CCCO2)c2nc(-c3ccccc3F)nc(C(N)=O)c21 (configuration not stated)	none (no result: LmPK inh, FBPA Giardia inh, CHX counter, Shiga toxin inh, RE007 growth inh)
COCCN1CCN(Cc2ccc(C(=O)NC(C)C)cc2)C(=O)C1=O	none (no result: LmPK inh, FBPA Giardia inh, CHX counter, Shiga toxin inh, RE007 growth inh)
COc1ccc(N2CCN(C(=O)c3cc4cc(Cl)ccc4[nH]3)CC2)cc1	CHX counter 19.2
CC1OCC23CC[C@@]4(C)CCC(C)(C)C[C@H]4[C@]2(C)CCC12C3CC[C@@]1(C)C2C(=O)CC(=O)[C@@H]1C (some centres not stated)	none (no result: TbPYK inhibitor, LmPK inh, CHX counter, Shiga toxin inh, RE007 growth inh)
CC(=O)Nc1nc2ccc(-c3nc4ccccc4o3)cc2s1	CHX counter 61, Shiga toxin inh 54
CN(C)c1ccc(/C=N/NC(=O)c2ccccc2O)o1	TbPYK inhibitor inconclusive, CHX counter 20, Shiga toxin inh 131
COc1cccc(NC(=O)c2ccc3nc(C)sc3c2)c1	CHX counter 38, Shiga toxin inh 60
CC(=O)Nc1ccc(N=Nc2ccccc2)cc1[N+](=O)[O-]	none (no result: LmPK inh, FBPA Giardia inh, CHX counter, Shiga toxin inh)
CC(C)C[C@H](NC(=O)c1ccc(NCc2cnc[nH]2)cc1-c1cccc2ccccc12)C(=O)O	none (no result: TbPYK inhibitor, LmPK inh, RE007 growth inh)
Cc1cc(=O)c2cc3nc(-c4cccnc4)oc3c(Br)c2o1	CHX counter 15 (no result: TbPYK inhibitor, RE007 growth inh)
COc1cc(/C=C/C(=O)NC(C)C)ccc1OCc1ccccc1	none
O=C(CC1NCCNC1=O)NC1Cc2ccccc2C1 (configuration not stated)	none
O=C(N/N=C\c1ccc(F)cc1)c1csnn1	CHX counter 44, Shiga toxin inh 106
Cc1ccc(N/C(N)=N/c2nc(C)cc(C)n2)cc1	none
CCCCC(=O)Nc1cc2nn(-c3ccc(OC)cc3)nc2cc1C	none
Cc1c(N/C=C/C(=O)c2cccs2)c(=O)n(-c2ccccc2)n1C	none
COc1ccc(-c2noc(CC(=O)N(C)c3cccc(C)c3)n2)cc1	none (no result: LmPK inh, FBPA Giardia inh, CHX counter, Shiga toxin inh, RE007 growth inh)
Cn1cnnc1SCC(=O)Nc1ccc2nc(SCc3ccccc3F)sc2c1	CHX counter 50, Shiga toxin inh 165
O=C(N/N=C/c1cccc2ccccc12)c1cc2ccccc2o1	none
O=C(Nc1cccc(F)c1)/C(=C/c1ccco1)NC(=O)c1ccco1	CHX counter 20 (no result: FBPA Giardia inh)
CCOc1ccc(NC(=O)NC(=O)N(C)S(=O)(=O)c2ccc(C)cc2)cc1	none
Cc1csc(CNc2ncnc3ccc(-c4cccc(Cl)c4)cc23)c1	none (no result: LmPK inh, FBPA Giardia inh, CHX counter, Shiga toxin inh, RE007 growth inh)
O=S(=O)(c1ccc2oc3ccc(S(=O)(=O)N4CCCCC4)cc3c2c1)N1CCCCC1	none
Cc1scc(C(=O)N/N=C/c2ccc(OC(C)C)cc2)c1C	CHX counter 44.2, Shiga toxin inh 114.8
Cc1ccc(N2C(=O)C(CC(=O)Nc3ccc(F)cc3)N(CCC3=CCCCC3)C2=O)cc1 (configuration not stated)	none (no result: LmPK inh, FBPA Giardia inh, CHX counter, Shiga toxin inh, RE007 growth inh)
c1cncc(-c2nc(-c3cccs3)cs2)c1	TbPYK inhibitor inconclusive, CHX counter 44.0
CC(=O)c1ccc(-n2c(CCC(=O)O)ccc2-c2ccccc2)cc1	none
COc1ccc(C2Nc3ccccc3C(=O)N2NS(=O)(=O)c2ccc(C)cc2)cc1 (configuration not stated)	none
O=c1oc(-c2cccs2)nc2scc(-c3cccs3)c12	CHX counter 13.6
COc1cccc(CNC(=O)c2ccc(C(=O)NCc3cccc(OC)c3)cc2)c1	none (no result: FBPA Giardia inh)
CC(C)(C)c1cc(NC(=O)C2CCCO2)no1 (configuration not stated)	CHX counter 33, Shiga toxin inh 47
O=C(Nc1ccccc1C(=O)N/N=C/c1ccncc1)c1ccccc1	TbPYK inhibitor inconclusive, LmPK inh 25µM, RE007 growth inh 8.9µM
O=C(Nc1cccc(Br)c1)Nc1nc2c(s1)CCCCCC2	none (no result: LmPK inh, FBPA Giardia inh, CHX counter, Shiga toxin inh, RE007 growth inh)
CC(=O)c1cccc(-c2ccnc3c2CC(C(=O)NCC2CCOCC2)O3)c1 (configuration not stated)	none (no result: LmPK inh, FBPA Giardia inh, CHX counter, Shiga toxin inh)
O=C(NC1CCCCC1)c1cc(-c2ccccc2Cl)on1	CHX counter 45, Shiga toxin inh 137
CCOc1nc(-c2ccccc2)ccc1-c1noc(COC)n1	none
CCOc1ccc(N/C(C)=C\C(=O)c2ccc3c(c2)OCCO3)cc1	CHX counter 50, Shiga toxin inh 86
Cc1cc(C)n2c(SCc3cccs3)nnc2n1	CHX counter 15, Shiga toxin inh active
O=C(NC(=S)Nc1ccc(-c2nc3ncccc3o2)cc1)c1ccccc1F	none
S=C(c1ccc2c(c1)OCO2)N1CCN(c2cccc(Cl)c2)CC1	RE007 growth inh inconclusive (no result: LmPK inh, FBPA Giardia inh, CHX counter, Shiga toxin inh)
Cc1cc(N/N=C/c2cccc(F)c2)nc(NCc2ccccc2)n1	CHX counter 20, Shiga toxin inh 65
Cc1cc(S(=O)(=O)N2CCCCC2)ccc1OCC(=O)N1CCCC1	none
O=C(NNS(=O)(=O)c1ccccc1)c1cc2cc3ccccc3nc2s1	Shiga toxin inh 54
Cc1ccc2cc(C3CC(c4ccco4)=NN3S(=O)(=O)c3ccccc3)c(Cl)nc2c1 (configuration not stated)	none
O=C(/C=C/C(=O)N1CCc2ccccc2C1)N1CCc2ccccc2C1	none (no result: RE007 growth inh)
Cc1cc(-c2onc3ccc(Cl)cc23)ccc1O	CHX counter 27, Shiga toxin inh 50
CCOC(=O)c1ccc(N2C(=O)c3n[nH]c(C)c3C2c2ccc(OC)c(OC)c2)cc1 (configuration not stated)	none
CS(=O)(=O)c1cccc(NC(=O)c2ccc(Cl)c(Cl)c2)c1	Shiga toxin inh 54
Cc1cccc2sc(N(CCCN(C)C)C(=O)c3nc4ccccc4s3)nc12	none
N#C/C(=C/c1ccccc1)C(=O)NCc1ccccc1	none
Cc1cc(NC(=O)c2ccc3c(c2)OCCO3)ccc1NC(=O)c1cc2ccccc2o1	CHX counter 16, Shiga toxin inh 71
